Here are results for one sequence from article PMC7862700, “An all-to-all approach to the identification of sequence-specific readers for epigenetic DNA modifications on cytosine”.

Common to all, as to assay: DAPPL (digital affinity profiling via proximity ligation, sequencing); 10 mM Tris-HCl pH 7.5, 50 mM NaCl, 1 mM DTT, 4% glycerol, room temperature, 30 min; GST-TFs on glutathione beads, 16-mer random dsDNA library, 0.1% formaldehyde crosslink after washing; high values mean tight binding
The target of assay [1] is T1, FEV (Homo sapiens, UniProt Q99581 1-238).
T1 sequence: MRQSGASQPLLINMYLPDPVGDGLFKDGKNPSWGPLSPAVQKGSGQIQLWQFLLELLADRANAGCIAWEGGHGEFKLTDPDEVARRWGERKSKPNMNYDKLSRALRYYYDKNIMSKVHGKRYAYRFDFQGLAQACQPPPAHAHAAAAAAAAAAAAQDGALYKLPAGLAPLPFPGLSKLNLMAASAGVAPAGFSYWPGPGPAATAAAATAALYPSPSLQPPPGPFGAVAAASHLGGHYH
The conditions noted are these: protein: recombinant; tags: N-terminal GST; dsDNA, one strand shown. The method in brief: (§1)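 Human transcription factors were made in yeast as GST fusions, captured on glutathione beads and barcoded with DNA. With a tag-only sample included, the pool was incubated with 200 nmole of a random double-stranded 16-mer DNA library in Tris/NaCl/DTT/glycerol buffer at room temperature for 30 min, then crosslinked with 0.1% formaldehyde after washing, ligated by proximity, amplified and sequenced. For binding signal, each hexamer's read frequency for a factor is divided by its frequency for the tag-only sample.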

Assay [2] has as its target ETV5 (Homo sapiens, UniProt P41161 1-510). The settings on record: protein: recombinant; tags: N-terminal GST; dsDNA, one strand shown. The procedure, abridged:
as §1

Assay [3] deals with HSF1 (Homo sapiens, UniProt Q00613 1-529). The conditions noted are these: protein: recombinant; tags: N-terminal GST; chain copies: 3; dsDNA, one strand shown. The procedure, abridged: as §1
Chain of HSF1 (Q00613 whole entry): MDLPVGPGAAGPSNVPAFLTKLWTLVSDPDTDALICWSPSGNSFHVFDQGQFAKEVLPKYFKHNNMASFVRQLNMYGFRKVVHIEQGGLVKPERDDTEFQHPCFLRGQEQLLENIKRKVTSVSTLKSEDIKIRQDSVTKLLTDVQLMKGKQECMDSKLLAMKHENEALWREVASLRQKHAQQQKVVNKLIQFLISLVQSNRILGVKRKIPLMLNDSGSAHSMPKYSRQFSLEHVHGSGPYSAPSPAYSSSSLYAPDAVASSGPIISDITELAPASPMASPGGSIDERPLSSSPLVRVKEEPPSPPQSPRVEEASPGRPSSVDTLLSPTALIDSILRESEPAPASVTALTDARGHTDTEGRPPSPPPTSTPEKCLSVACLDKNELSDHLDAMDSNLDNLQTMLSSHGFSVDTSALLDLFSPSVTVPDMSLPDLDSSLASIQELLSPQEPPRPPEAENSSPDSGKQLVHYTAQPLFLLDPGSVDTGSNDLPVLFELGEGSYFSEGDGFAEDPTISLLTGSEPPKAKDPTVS
Assay [4] deals with T2, SPIC (Homo sapiens, UniProt Q8N5J4 1-248).
T2 sequence: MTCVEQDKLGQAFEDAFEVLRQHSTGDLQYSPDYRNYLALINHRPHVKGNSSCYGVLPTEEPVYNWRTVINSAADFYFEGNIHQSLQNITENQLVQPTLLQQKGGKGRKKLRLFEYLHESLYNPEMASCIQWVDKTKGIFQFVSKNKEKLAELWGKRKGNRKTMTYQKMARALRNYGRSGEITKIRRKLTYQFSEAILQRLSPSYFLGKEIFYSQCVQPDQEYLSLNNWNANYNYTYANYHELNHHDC
The conditions noted are these: protein: recombinant; tags: N-terminal GST; dsDNA, one strand shown. The procedure, abridged: as §1

The target in assay [5] is ELF4 (Homo sapiens, UniProt Q99607 1-663). The settings on record: protein: recombinant; tags: N-terminal GST; dsDNA, one strand shown. The method in brief:
as §1

The target of assay [6] is T3, ELK4 (Homo sapiens, UniProt P28324-2 1-405).
T3 sequence: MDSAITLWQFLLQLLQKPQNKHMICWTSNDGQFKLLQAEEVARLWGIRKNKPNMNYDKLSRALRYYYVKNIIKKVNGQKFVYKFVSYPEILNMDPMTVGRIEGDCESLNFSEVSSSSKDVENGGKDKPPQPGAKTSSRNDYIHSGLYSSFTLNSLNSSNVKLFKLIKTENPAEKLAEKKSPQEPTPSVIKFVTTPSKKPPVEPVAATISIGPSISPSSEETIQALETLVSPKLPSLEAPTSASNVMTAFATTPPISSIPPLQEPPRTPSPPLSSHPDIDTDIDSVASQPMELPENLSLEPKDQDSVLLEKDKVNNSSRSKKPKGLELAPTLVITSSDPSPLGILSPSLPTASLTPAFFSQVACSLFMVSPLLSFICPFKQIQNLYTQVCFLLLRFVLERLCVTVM
The settings on record: protein: recombinant; tags: N-terminal GST; dsDNA, one strand shown. The procedure, abridged: as §1

In assay [7] the target is T4, ETV2 (Homo sapiens, UniProt O00321 1-342).
T4 sequence: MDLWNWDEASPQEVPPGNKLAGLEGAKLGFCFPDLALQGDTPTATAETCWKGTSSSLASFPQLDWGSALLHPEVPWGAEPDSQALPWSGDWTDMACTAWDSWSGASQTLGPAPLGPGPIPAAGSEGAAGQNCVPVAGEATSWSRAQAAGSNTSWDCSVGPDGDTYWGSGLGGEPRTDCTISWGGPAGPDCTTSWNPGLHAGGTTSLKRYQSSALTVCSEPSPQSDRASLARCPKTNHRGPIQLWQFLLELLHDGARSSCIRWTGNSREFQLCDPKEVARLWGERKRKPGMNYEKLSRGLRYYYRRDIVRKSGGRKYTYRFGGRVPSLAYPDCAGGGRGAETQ
The conditions noted are these: protein: recombinant; tags: N-terminal GST; dsDNA, one strand shown. The procedure, abridged: as §1

Assay [8] deals with T5, ELF3 (Homo sapiens, UniProt P78545 1-371).
T5 sequence: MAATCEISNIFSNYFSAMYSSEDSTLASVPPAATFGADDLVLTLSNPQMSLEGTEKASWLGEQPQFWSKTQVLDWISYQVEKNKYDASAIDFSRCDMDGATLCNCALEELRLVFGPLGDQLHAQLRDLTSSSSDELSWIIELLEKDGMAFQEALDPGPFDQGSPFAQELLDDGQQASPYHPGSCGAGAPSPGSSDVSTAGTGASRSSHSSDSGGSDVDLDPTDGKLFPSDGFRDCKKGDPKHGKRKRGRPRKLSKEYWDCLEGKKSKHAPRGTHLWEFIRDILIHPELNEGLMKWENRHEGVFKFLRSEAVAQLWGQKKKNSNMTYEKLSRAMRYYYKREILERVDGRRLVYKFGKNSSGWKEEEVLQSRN
The conditions noted are these: protein: recombinant; tags: N-terminal GST; dsDNA, one strand shown. The method in brief:
as §1

The target of assay [9] is CRX (Homo sapiens, UniProt O43186 1-299). The settings on record: protein: recombinant; tags: N-terminal GST; dsDNA, one strand shown. The procedure, abridged:
as §1

Assay [10] has as its target ETV1 (Homo sapiens, UniProt P50549 1-477). The settings on record: protein: recombinant; tags: N-terminal GST; dsDNA, one strand shown. The method in brief:
as §1

For assay [11], the target named is T6, ERF (Homo sapiens, UniProt P50548 1-548).
T6 sequence: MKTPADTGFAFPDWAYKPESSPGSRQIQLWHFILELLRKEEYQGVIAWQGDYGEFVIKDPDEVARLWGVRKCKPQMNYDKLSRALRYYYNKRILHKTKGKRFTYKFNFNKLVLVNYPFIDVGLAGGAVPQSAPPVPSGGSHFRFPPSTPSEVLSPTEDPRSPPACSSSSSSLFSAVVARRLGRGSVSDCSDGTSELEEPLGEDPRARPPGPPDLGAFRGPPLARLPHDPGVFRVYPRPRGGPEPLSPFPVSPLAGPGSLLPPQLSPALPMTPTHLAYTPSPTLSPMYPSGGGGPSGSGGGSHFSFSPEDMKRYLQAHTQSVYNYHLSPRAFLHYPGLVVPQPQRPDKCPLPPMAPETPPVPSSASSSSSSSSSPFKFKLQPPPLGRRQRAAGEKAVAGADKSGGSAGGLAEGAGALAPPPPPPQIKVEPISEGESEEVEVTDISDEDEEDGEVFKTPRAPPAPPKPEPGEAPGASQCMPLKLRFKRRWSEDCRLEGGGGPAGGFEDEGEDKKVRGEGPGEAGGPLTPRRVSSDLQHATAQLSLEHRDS
The settings on record: protein: recombinant; tags: N-terminal GST; dsDNA, one strand shown. The procedure, abridged: as §1

Assay [12] deals with T7, ETV3L (Homo sapiens, UniProt Q6ZN32 1-361).
T7 sequence: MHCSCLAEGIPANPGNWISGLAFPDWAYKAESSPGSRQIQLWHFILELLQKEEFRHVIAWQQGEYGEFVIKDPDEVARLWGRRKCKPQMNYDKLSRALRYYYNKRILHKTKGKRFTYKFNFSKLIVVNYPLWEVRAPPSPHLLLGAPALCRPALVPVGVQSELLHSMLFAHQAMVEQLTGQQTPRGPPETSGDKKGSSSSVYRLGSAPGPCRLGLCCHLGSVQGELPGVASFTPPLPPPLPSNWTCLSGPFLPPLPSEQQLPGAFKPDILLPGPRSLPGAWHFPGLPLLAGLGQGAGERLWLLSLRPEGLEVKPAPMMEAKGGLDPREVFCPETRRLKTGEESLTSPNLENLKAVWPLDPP
The conditions noted are these: protein: recombinant; tags: N-terminal GST; dsDNA, one strand shown. The method in brief: as §1

The target in assay [13] is T8, ETS2 (Homo sapiens, UniProt P15036 1-469).
T8 sequence: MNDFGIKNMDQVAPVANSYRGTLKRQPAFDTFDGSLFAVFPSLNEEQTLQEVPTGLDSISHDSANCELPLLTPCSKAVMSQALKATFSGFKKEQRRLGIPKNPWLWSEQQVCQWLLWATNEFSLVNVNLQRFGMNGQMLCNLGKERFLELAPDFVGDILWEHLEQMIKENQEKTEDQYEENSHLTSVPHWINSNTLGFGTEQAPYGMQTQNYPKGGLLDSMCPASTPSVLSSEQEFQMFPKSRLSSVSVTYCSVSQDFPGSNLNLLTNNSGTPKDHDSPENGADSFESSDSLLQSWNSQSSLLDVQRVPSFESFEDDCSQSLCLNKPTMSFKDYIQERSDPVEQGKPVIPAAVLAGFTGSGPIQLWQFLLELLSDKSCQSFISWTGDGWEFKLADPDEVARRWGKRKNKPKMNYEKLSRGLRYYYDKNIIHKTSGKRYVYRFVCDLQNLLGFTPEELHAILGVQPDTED
The conditions noted are these: protein: recombinant; tags: N-terminal GST; dsDNA, one strand shown. The procedure, abridged: as §1

Assay [14] addresses T9, SPDEF (Homo sapiens, UniProt O95238 1-335).
T9 sequence: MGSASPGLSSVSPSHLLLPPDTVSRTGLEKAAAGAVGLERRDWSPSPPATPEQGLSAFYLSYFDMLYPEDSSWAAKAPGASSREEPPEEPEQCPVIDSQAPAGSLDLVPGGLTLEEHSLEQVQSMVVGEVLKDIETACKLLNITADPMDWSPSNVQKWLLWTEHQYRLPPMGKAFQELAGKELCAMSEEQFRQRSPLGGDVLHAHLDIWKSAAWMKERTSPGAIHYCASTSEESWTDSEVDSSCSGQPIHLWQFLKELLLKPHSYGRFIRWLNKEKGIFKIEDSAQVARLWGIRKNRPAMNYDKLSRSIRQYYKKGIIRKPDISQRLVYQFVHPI
The settings on record: protein: recombinant; tags: N-terminal GST; dsDNA, one strand shown. The method in brief: as §1

Assay [15] concerns the target T10, ETV7 (Homo sapiens, UniProt Q9Y603 1-341).
T10 sequence: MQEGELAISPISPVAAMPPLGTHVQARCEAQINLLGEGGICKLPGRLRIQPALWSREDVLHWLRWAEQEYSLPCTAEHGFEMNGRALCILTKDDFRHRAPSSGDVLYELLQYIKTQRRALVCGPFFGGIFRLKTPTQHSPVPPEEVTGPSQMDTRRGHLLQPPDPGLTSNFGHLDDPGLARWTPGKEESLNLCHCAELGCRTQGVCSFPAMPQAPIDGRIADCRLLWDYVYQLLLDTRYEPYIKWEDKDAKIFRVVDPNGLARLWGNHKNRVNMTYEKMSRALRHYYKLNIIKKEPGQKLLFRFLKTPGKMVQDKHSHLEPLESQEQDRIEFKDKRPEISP
The settings on record: protein: recombinant; tags: N-terminal GST; dsDNA, one strand shown. The method in brief: as §1

Assay [16] addresses T11, ELF5 (Homo sapiens, UniProt Q9UKW6-2 1-255).
T11 sequence: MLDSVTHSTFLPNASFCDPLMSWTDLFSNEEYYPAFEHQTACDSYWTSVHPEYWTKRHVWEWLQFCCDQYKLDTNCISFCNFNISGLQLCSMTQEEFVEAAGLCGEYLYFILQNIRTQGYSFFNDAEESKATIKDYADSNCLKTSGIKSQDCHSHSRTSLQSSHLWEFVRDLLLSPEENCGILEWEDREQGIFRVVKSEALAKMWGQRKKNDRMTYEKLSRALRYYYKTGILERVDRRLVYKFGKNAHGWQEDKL
The conditions noted are these: protein: recombinant; tags: N-terminal GST; dsDNA, one strand shown. The procedure, abridged: as §1

For assay [17], the target named is T12, ETV3 (Homo sapiens, UniProt P41162-2 1-143).
T12 sequence: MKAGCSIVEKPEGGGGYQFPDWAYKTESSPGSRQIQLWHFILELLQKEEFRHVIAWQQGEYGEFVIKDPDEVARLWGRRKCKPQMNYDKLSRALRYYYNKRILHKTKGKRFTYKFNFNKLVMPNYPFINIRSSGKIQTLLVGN
The conditions noted are these: protein: recombinant; tags: N-terminal GST; dsDNA, one strand shown. The procedure, abridged:
as §1

In assay [18] the target is ETV6 (Homo sapiens, UniProt P41212 1-452). The conditions noted are these: protein: recombinant; tags: N-terminal GST; dsDNA, one strand shown. The procedure, abridged: as §1
Chain of ETV6 (P41212 whole entry): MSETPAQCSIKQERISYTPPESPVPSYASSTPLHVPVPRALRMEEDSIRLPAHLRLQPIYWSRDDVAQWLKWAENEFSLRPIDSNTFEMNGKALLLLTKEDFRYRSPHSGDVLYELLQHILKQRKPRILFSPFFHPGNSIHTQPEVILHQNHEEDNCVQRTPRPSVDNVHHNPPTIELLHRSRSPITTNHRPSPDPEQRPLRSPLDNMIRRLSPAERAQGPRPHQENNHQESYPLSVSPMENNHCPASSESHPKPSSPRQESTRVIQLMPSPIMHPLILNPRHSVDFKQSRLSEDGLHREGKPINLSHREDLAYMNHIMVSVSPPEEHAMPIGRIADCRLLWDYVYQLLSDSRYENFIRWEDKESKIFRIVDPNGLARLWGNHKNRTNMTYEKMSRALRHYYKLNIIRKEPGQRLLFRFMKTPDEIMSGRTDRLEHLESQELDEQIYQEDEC

Chain of ELF4 (Q99607 whole entry): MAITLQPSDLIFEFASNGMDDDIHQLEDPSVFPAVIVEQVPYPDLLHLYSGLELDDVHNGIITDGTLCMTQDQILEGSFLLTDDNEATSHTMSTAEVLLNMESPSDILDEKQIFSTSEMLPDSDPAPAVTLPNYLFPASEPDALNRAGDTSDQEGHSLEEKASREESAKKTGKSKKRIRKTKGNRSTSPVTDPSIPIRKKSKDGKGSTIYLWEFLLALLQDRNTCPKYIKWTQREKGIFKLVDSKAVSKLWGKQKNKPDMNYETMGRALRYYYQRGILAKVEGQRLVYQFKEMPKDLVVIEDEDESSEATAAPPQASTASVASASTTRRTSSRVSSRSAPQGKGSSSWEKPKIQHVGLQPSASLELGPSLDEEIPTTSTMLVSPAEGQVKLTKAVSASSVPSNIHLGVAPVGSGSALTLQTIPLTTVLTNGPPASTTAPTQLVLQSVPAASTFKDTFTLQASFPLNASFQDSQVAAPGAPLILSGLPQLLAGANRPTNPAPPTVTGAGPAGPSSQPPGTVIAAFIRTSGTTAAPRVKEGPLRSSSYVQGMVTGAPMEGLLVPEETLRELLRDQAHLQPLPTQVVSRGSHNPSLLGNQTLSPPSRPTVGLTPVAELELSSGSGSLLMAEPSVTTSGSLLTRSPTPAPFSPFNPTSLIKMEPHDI
Chain of ETV5 (P41161 whole entry): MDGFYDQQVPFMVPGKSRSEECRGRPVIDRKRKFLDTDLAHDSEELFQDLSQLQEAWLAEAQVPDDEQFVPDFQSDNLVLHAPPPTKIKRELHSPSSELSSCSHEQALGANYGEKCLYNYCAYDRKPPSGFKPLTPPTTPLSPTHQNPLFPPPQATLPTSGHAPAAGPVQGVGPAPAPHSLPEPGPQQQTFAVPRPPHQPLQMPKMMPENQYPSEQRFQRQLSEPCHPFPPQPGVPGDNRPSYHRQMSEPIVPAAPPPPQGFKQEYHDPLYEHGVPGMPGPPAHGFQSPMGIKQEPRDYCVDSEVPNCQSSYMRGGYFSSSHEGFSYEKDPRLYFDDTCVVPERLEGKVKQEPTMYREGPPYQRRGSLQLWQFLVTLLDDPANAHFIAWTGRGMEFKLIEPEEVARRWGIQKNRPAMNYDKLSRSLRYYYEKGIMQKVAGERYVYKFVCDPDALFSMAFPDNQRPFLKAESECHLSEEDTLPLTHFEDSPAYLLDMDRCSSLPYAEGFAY
Chain of CRX (O43186 whole entry): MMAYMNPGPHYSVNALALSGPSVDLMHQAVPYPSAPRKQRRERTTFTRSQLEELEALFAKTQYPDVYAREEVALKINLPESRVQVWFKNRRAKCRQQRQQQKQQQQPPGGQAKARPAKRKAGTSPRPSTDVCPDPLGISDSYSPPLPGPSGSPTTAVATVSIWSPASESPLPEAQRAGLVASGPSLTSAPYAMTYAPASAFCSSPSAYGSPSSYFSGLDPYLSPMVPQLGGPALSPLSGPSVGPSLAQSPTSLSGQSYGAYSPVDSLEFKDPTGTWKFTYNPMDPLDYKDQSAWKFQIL
Chain of ETV1 (P50549 whole entry): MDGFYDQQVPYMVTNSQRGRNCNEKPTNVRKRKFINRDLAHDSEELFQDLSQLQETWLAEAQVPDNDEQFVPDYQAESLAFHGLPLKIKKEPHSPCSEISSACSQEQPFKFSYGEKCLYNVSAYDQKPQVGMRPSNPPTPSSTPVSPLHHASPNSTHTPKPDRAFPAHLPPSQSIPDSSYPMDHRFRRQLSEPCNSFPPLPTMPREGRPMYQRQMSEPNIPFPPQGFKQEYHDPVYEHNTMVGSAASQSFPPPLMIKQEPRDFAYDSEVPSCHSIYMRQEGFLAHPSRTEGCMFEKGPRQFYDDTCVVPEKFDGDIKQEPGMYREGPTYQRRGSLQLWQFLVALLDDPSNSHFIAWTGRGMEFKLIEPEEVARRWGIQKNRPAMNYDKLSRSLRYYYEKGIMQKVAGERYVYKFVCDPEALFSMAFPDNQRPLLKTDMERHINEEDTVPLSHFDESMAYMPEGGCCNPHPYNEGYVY

As to TTAAAG, the binding signal in assay [1] was 1.17 fold enrichment (6-mer frequency, TF over GST control); in assay [2] it was 1.15 fold enrichment (6-mer frequency, TF over GST control); in assay [3] it was 1.85 fold enrichment (6-mer frequency, TF over GST control); in [4], 1.17 fold enrichment (6-mer frequency, TF over GST control); in assay [5], 1.15 fold enrichment (6-mer frequency, TF over GST control); in assay [6] it was 1.18 fold enrichment (6-mer frequency, TF over GST control). For the same sequence, the binding signal was 1.12 fold enrichment (6-mer frequency, TF over GST control) in [7]; 1.26 fold enrichment (6-mer frequency, TF over GST control) in [8]; 2.66 fold enrichment (6-mer frequency, TF over GST control) in [9]; 1.15 fold enrichment (6-mer frequency, TF over GST control) in assay [10]; 1.25 fold enrichment (6-mer frequency, TF over GST control) in [11]; 1.2 fold enrichment (6-mer frequency, TF over GST control) in assay [12]. The binding signal is 1.19 fold enrichment (6-mer frequency, TF over GST control) in assay [13]; 1.12 fold enrichment (6-mer frequency, TF over GST control) in [14]; 1.21 fold enrichment (6-mer frequency, TF over GST control) in assay [15]; 1.13 fold enrichment (6-mer frequency, TF over GST control) in [16]; 1.21 fold enrichment (6-mer frequency, TF over GST control) in [17]; 1.19 fold enrichment (6-mer frequency, TF over GST control) in assay [18].
